PubChem BioAssay (EPA / NIEHS)
Inconclusive results are not listed. Active and inactive are the calls of the source. Rule for the calls, unless noted: active = hit-call score of the fitted dose curve at least 0.9, where 1 is the maximum; inconclusive = response in the unintended direction; inactive = score below 0.9.

Tests used:
[1] = read-out: UDP glucuronosyltransferase (UGT1A1), UGT1A1 (gene 54658); assay: LTEA_HepaRG_UGT1A1: Life Technologies and Expression Analysis (LTEA) Assay for UDP glucuronosyltransferase (UGT1A1) using HepaRG (AID 2283538; active = hit-call score of the fitted dose curve at least 0.9, where 1 is the maximum; inactive = score below 0.9); settings: mRNA level, 48 h; actives raise or lower the signal
Procedure, shortened: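 Differentiated human HepaRG cells in serum-free induction medium were exposed in duplicate for 48 h to eight half-log concentrations up to 100 uM in 0.5% DMSO. UGT1A1 mRNA was quantified by TaqMan qRT-PCR, normalized to ACTB, GAPDH and POLR2A, and fitted bidirectionally against DMSO.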

[2] = read-out: UDP glucuronosyltransferase (UGT1A6), UGT1A6 (gene 54578); assay: LTEA_HepaRG_UGT1A6: Life Technologies and Expression Analysis (LTEA) Assay for UDP glucuronosyltransferase (UGT1A6) using HepaRG (AID 2283539; active = hit-call score of the fitted dose curve at least 0.9, where 1 is the maximum; inactive = score below 0.9); settings: mRNA level, 48 h; actives raise or lower the signal
Procedure, shortened: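 Expression was quantified by TaqMan qRT-PCR on Fluidigm arrays with ACTB/GAPDH/POLR2A normalization and bidirectional fitting against 0.5% DMSO. HepaRG cells (~100,000/well) were treated in duplicate for 48 h at eight half-log concentrations up to 100 uM in serum-free induction medium.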

[3] = read-out: X-box binding protein 1 (XBP1), XBP1 (gene 7494); assay: LTEA_HepaRG_XBP1: Life Technologies and Expression Analysis (LTEA) Assay for X-box binding protein 1 (XBP1) using HepaRG (AID 2283540; active = hit-call score of the fitted dose curve at least 0.9, where 1 is the maximum; inactive = score below 0.9); settings: mRNA level, 48 h; actives raise or lower the signal
Procedure, shortened: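 XBP1 transcript by qRT-PCR (housekeeping-normalized: ACTB, GAPDH, POLR2A) after 48 h chemical treatment of HepaRG cells, 8-point half-log series topping at 100 uM, vehicle 0.5% DMSO. Gain and loss of signal fitted relative to DMSO.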

[4] = LTEA_HepaRG_LDH_cytotoxicity: Cytotoxicity Assessment in the Life Technologies and Expression Analysis (LTEA) Assay (AID 2283563)
Procedure, shortened: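 LDH release into culture medium read after 48 h chemical treatment of HepaRG cells. Duplicate wells, eight-point half-log series topping at 100 uM, 0.5% DMSO vehicle and baseline.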

[5] = ATG_XTT_Cytotoxicity: Cytotoxicity Assessment in the Attagene TRANS-FACTORIAL HepG2 Assay (AID 2283584)
Procedure, shortened: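 Viability endpoint from XTT after 24 h chemical exposure of reporter-transfected human HepG2 liver cells; signal loss fitted relative to DMSO negative control.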

[6] = biological target: Cellular tumor antigen p53 (Homo sapiens) (UniProt P04637); assay: TOX21_p53_BLA_p2_ratio: Tox21 HCT-116 p53 Agonism Beta-lactamase Assay, Ratio, Phase 2 (AID 2283592)
Sequence of Cellular tumor antigen p53 (Homo sapiens) (P04637 whole entry, looked up): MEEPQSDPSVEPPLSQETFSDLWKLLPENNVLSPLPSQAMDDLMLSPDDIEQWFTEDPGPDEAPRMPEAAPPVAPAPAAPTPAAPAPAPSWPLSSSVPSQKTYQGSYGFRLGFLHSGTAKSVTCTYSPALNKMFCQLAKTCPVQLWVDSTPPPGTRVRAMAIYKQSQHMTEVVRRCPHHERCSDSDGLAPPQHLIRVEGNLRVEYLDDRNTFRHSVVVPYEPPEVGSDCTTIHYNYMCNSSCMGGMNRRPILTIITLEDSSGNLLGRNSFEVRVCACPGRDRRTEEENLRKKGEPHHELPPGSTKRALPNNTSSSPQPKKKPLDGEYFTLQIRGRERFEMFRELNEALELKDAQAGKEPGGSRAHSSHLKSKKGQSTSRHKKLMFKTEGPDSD
Procedure, shortened: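 Gain-of-signal p53 agonism was scored from the beta-lactamase FRET ratio (460/530 nm, 405 nm excitation) in HCT116 cells treated 16 h at 37C, 5% CO2, with DMSO serving as negative control and baseline.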

[7] = biological target: Cellular tumor antigen p53 (Homo sapiens) (UniProt P04637); assay: TOX21_p53_BLA_p3_ratio: Tox21 HCT-116 p53 Agonism Beta-lactamase Assay, Ratio, Phase 3 (AID 2283596)
Procedure, shortened: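 HCT116 p53-bla cells (4000/well) given compound in DMSO (217-fold dilution) after 5 h, incubated 16 h at 37C. CCF4-AM substrate 2 h at room temperature; 460/530 nm emission ratio, gain fitted against DMSO.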

[8] = TOX21_p53_BLA_p4_viability: Viability Assessment in the Tox21 HCT-116 p53 Agonism Beta-lactamase Assay, Phase 4 (AID 2283597);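 note: hits lower the luminescence signal meaning cytotoxicity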
Procedure, shortened: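 Following a 16 h exposure at 37C, the treated HCT116 wells were first read for the FRET ratio. They were then lysed with CellTiter-Glo, and ATP luminescence was recorded after 30 min at room temperature.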

[9] = biological target: Cellular tumor antigen p53 (Homo sapiens) (UniProt P04637); assay: TOX21_p53_BLA_p5_ratio: Tox21 HCT-116 p53 Agonism Beta-lactamase Assay, Ratio, Phase 5 (AID 2283599)
Procedure, shortened: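 HCT-116 p53-bla cells (4000/well) plated 5 h, dosed with compound (217-fold DMSO dilution) for 16 h at 37 C; CCF4-AM substrate 2 h at room temperature. Activity is the 460/530 nm emission ratio (405 nm excitation), fitted in gain-of-signal direction versus DMSO.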

[10] = biological target: Cellular tumor antigen p53 (Homo sapiens) (UniProt P04637); assay: TOX21_p53_BLA_p4_ratio: Tox21 HCT-116 p53 Agonism Beta-lactamase Assay, Ratio, Phase 4 (AID 2283601)
Procedure, shortened: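 HCT-116 p53 beta-lactamase reporter cells (4000/well) preincubated 5 h, then compound (217-fold dilution of DMSO stock) for 16 h at 37C. CCF4-AM substrate added 2 h at room temperature; 460/530 nm emission ratio fitted upward versus DMSO.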

[11] = Tanguay_ZF_120hpf_MORT_legacy: (Legacy) Oregon State University Tanguay Lab 120 Hour Post-fertilization zebrafish Assay for Mortality (AID 2283633)
Procedure, shortened: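 Static waterborne exposure from 6 to 120 hpf at 28C of single dechorionated wild-type (5D) embryos per well, 0.64% DMSO final. Death recorded present/absent by brightfield at 24 and 120 hpf.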

[12] = Tanguay_ZF_120hpf_YSE_legacy: (Legacy) Oregon State University Tanguay Lab 120 Hour Post-fertilization zebrafish Assay for Yolk Sac Edema (AID 2283634)
Procedure, shortened: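 Presence or absence of yolk sac edema was recorded at 120 hpf in surviving larvae. These were wild-type Tropical 5D embryos, chorion removed at 4 hpf, held in static exposure at 28C from 6 hpf with 0.64% DMSO vehicle.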

[13] = Tanguay_ZF_120hpf_AXIS_legacy: (Legacy) Oregon State University Tanguay Lab 120 Hour Post-fertilization zebrafish Assay for Body Axis Malformation (AID 2283635)
Procedure, shortened: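 Binary scoring of axis defects at 120 hpf under brightfield, fitted positive versus DMSO. Tropical 5D embryos, chorion removed by pronase at 4 hpf, were singly exposed in sealed, dark plates at 28C from 6 hpf; DMSO 0.64% final.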

[14] = Tanguay_ZF_120hpf_SNOU_legacy: (Legacy) Oregon State University Tanguay Lab 120 Hour Post-fertilization zebrafish Assay for Snout Malformation (AID 2283637)
Procedure, shortened: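 Dechorionated tropical 5D wild-type zebrafish embryos exposed statically from 6 to 120 hpf at 28C, one per well, in 0.64% DMSO. Snout malformation scored as present/absent by brightfield at 120 hpf; dead embryos not scored.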

[15] = Tanguay_ZF_120hpf_JAW_legacy: (Legacy) Oregon State University Tanguay Lab 120 Hour Post-fertilization zebrafish Assay for Jaw Malformation (AID 2283638)
Procedure, shortened: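 Binary jaw-malformation call at 120 hpf by brightfield microscopy. Embryos (Tropical 5D strain, chorion removed at 4 hpf) were dosed statically at 6 hpf, one per well, at 28C with 0.64% DMSO. Embryos that died were not scored.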

[16] = Tanguay_ZF_120hpf_OTIC_legacy: (Legacy) Oregon State University Tanguay Lab 120 Hour Post-fertilization zebrafish Assay for Otic Vesicle Malformation (AID 2283639)
Procedure, shortened: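 Tropical 5D wild-type zebrafish embryos were exposed statically in sealed, foil-covered plates at 28C until 120 hpf, with 0.64% (vol/vol) DMSO final. Otic vesicle malformation was scored present/absent by brightfield microscopy, with DMSO as baseline.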

[17] = TOX21_p53_BLA_p2_viability: Viability Assessment in the Tox21 HCT-116 p53 Agonism Beta-lactamase Assay, Phase 2 (AID 2283591);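 note: compound exposure lasted 16 h at 37 °C; actives lower the ATP signal meaning cytotoxicity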
Procedure, shortened: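 HCT116 p53-bla cells, 4000/well, dosed after 5 h plating (217-fold dilution of DMSO stocks) and incubated 16 h at 37C. Viability taken as cellular ATP by CellTiter-Glo luminescence after 30 min RT; signal loss marks cytotoxicity.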

[18] = TOX21_p53_BLA_p5_viability: Viability Assessment in the Tox21 HCT-116 p53 Agonism Beta-lactamase Assay, Phase 5 (AID 2283600)
Procedure, shortened: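 After the 460/530 nm beta-lactamase measurement, the wells received an ATP-detection luciferase reagent; signal was read 30 min later at RT. Compound treatment lasted 16 h on cells pre-incubated 5 h post-seeding.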

[19] = Tanguay_ZF_120hpf_EYE_legacy: (Legacy) Oregon State University Tanguay Lab 120 Hour Post-fertilization zebrafish Assay for Eye Malformation (AID 2283636);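 note: binary presence or absence of eye malformation scored by brightfield in 120 hpf larvae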
Procedure, shortened: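 Dechorionated Tropical 5D zebrafish embryos, one per well from 6 hpf, static exposure to 120 hpf at 28C, 0.64% DMSO. Eye malformation scored present/absent by brightfield; dead embryos not scored.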

[20] = TOX21_p53_BLA_p3_viability: Viability Assessment in the Tox21 HCT-116 p53 Agonism Beta-lactamase Assay, Phase 3 (AID 2283593);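 note: cells exposed to compound for 16 h before reading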
Procedure, shortened: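 HCT116 cells, 4000/well, dosed 5 h after plating by pin transfer (217-fold dilution from DMSO stock) and incubated 16 h at 37C, 5% CO2. Viability read as ATP luminescence with CellTiter-Glo after 30 min at room temperature.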

Structure (SMILES): COc1ccc(C)cc1N
- outcome [1]: inactive
- outcome [2]: inactive
- outcome [3]: inactive
- outcome [4]: inactive
- outcome [5]: inactive
- outcome [6]: inactive
- outcome [7]: inactive
- outcome [8]: inactive
- outcome [9]: inactive
- outcome [10]: inactive
- outcome [11]: inactive
- outcome [12]: inactive
- outcome [13]: inactive
- outcome [14]: inactive
- outcome [15]: inactive
- outcome [16]: inactive

Structure (SMILES): CC(=O)OC/C=C(\C)CCC=C(C)C
- outcome [1]: inactive
- outcome [2]: inactive
- outcome [3]: inactive
- outcome [4]: inactive
- outcome [5]: inactive
- outcome [17]: inactive
- outcome [6]: inactive
- outcome [7]: inactive
- outcome [9]: inactive
- outcome [18]: inactive
- outcome [10]: inactive
- outcome [11]: inactive
- outcome [12]: inactive
- outcome [13]: inactive
- outcome [19]: inactive
- outcome [14]: inactive
- outcome [15]: inactive

Structure (SMILES): Cc1cc(=O)[nH]c(=S)[nH]1
- outcome [1]: inactive
- outcome [2]: inactive
- outcome [3]: inactive
- outcome [4]: inactive
- outcome [17]: inactive
- outcome [6]: inactive
- outcome [20]: inactive
- outcome [7]: inactive
- outcome [9]: inactive
- outcome [18]: inactive
- outcome [10]: inactive
- outcome [11]: inactive
- outcome [12]: inactive
- outcome [13]: inactive
- outcome [19]: inactive
- outcome [14]: inactive
- outcome [15]: inactive
- outcome [16]: inactive

Structure (SMILES): CN1CCCC1=O
- outcome [1]: inactive
- outcome [2]: inactive
- outcome [3]: inactive
- outcome [4]: inactive
- outcome [5]: inactive
- outcome [6]: inactive
- outcome [20]: inactive
- outcome [7]: inactive
- outcome [8]: inactive
- outcome [9]: inactive
- outcome [18]: inactive
- outcome [10]: inactive
- outcome [11]: inactive
- outcome [12]: inactive
- outcome [13]: inactive
- outcome [19]: inactive
- outcome [15]: inactive
- outcome [16]: inactive

Structure (SMILES): CC(=O)Oc1ccccc1C(=O)O
- outcome [1]: inactive
- outcome [2]: inactive
- outcome [3]: inactive
- outcome [4]: inactive
- outcome [17]: inactive
- outcome [6]: inactive
- outcome [20]: inactive
- outcome [7]: inactive
- outcome [8]: inactive
- outcome [18]: inactive
- outcome [10]: inactive
- outcome [11]: inactive
- outcome [12]: inactive
- outcome [13]: inactive
- outcome [14]: inactive
- outcome [15]: inactive

Structure (SMILES): Cc1ccc(N(C)C)cc1
- AC50 [1]: 26.6 µM (active)
- outcome [2]: inactive
- outcome [3]: inactive
- outcome [4]: inactive
- outcome [17]: inactive
- outcome [6]: inactive
- outcome [20]: inactive
- outcome [7]: inactive
- outcome [8]: inactive
- outcome [9]: inactive
- outcome [18]: inactive
- outcome [10]: inactive
- outcome [11]: inactive
- outcome [12]: inactive
- outcome [13]: inactive
- outcome [19]: inactive
- outcome [14]: inactive
- outcome [15]: inactive

Structure (SMILES): Clc1cc(Cl)c(Cl)cc1Cl
- outcome [1]: inactive
- outcome [2]: inactive
- outcome [3]: inactive
- outcome [4]: inactive
- outcome [5]: inactive
- outcome [17]: inactive
- outcome [20]: inactive
- outcome [7]: inactive
- outcome [8]: inactive
- outcome [9]: inactive
- outcome [18]: inactive
- outcome [10]: inactive
- outcome [11]: inactive
- outcome [19]: inactive
- outcome [15]: inactive
- outcome [16]: inactive

Structure (SMILES): NS(=O)(=O)c1cc2c(cc1Cl)NCNS2(=O)=O
- outcome [1]: inactive
- outcome [2]: inactive
- outcome [3]: inactive
- outcome [4]: inactive
- outcome [17]: inactive
- outcome [6]: inactive
- outcome [20]: inactive
- outcome [7]: inactive
- outcome [8]: inactive
- outcome [18]: inactive
- outcome [10]: inactive
- outcome [11]: inactive
- outcome [12]: inactive
- outcome [13]: inactive
- outcome [19]: inactive
- outcome [14]: inactive
- outcome [15]: inactive
- outcome [16]: inactive
